Laboratory results: PubChem BioAssay (NCATS)
Records with an inconclusive call do not appear. A call without a number means that no potency is given here. Activity calls are given as the source filed them. The call rests on the fitted dose curve; in most records, active means well fitted inhibition curve with a large enough effect; inconclusive means small, poorly fitted or top-dose-only effect; inactive means no such curve, though single readings can be large or run the other way.

These molecules were tested against Rap guanine nucleotide exchange factor 3 (Homo sapiens) (UniProt O95398) (assay: Confirmatory qHTS for antagonist of cAMP-regulated guanine nucleotide exchange factor 3 (EPAC1) (AID 1645880; further: nearly all actives have a fitted effect of over 55% in size)). Conditions: EPAC1 Rap1B-BODIPY-GDP exchange, fluorescence; series mostly up to 115 µM.
How it was run: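 Nucleotide exchange uses 100 nM EPAC1, 250 nM RAP1B-BODIPY-GDP and 50 uM GDP, with compounds in a concentration-titration series. After 5 min at room temperature, fluorescence (480 nm ex/540 nm em) is read every 5 min for 30 min. Data are normalized to control ATA and DMSO.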
Potency means the concentration at half of the fitted maximal effect.

Sequence of Rap guanine nucleotide exchange factor 3 (Homo sapiens) (O95398 whole entry, looked up): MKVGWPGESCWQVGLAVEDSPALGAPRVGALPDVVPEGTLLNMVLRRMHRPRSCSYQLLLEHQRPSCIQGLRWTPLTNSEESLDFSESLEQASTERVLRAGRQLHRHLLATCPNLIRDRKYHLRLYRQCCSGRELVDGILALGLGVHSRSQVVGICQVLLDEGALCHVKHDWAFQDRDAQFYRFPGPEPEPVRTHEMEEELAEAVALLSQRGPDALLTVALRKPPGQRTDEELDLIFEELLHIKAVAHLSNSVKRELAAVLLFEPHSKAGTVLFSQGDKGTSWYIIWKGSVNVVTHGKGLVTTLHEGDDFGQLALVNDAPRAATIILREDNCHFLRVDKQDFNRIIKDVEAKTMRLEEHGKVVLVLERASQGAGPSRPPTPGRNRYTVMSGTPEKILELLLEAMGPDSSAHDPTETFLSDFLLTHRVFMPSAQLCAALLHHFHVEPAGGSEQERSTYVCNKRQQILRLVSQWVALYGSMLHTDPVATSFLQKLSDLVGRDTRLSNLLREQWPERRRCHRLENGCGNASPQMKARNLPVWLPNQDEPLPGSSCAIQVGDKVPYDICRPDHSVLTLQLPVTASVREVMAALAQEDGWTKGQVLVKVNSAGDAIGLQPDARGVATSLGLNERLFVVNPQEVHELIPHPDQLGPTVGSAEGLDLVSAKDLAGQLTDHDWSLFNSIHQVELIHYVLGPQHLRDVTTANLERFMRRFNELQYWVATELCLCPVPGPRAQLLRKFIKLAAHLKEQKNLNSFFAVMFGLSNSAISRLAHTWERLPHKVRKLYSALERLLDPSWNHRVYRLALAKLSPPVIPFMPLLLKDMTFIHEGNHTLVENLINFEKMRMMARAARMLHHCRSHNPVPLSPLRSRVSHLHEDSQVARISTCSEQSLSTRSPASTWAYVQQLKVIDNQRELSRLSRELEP

Row | Compound | Potency
1 | COC(=O)c1cc(Br)c(=O)n(CCC2=CCCCC2)c1 | inactive
2 | C=CCn1c(N)c(S(=O)(=O)c2cccs2)c2nc3ccccc3nc21 | 33.8 µM (active)
3 | Cc1[nH]c2ccccc2c1/C=C/c1ccc2ccccc2n1 | inactive
4 | CCCCOC(=O)Nc1ccc(S(=O)(=O)Nc2nccs2)cc1 | inactive
5 | Cc1cc(/C=C/c2ccnc3ccccc23)ccc1N(C)C | inactive
6 | C/C=C(\C)C(=O)OC1C(OC(=O)C2(C)OC2C)c2cc3ccc(=O)oc3cc2OC1(C)C (stereo not given) | inactive
7 | C(=C\c1ccnc2ccccc12)/c1ccc2ccccc2n1 | inactive
8 | COc1cccc(CN(C)C(=O)c2cnn(-c3ncc4c(n3)-c3ccccc3CCC4)c2C)c1 | inactive
9 | Cc1nc(C)n(CC(=O)NCC2Cc3cc(-c4cccc(OC(F)(F)F)c4)ccc3O2)n1 (stereo not given) | inactive
10 | CCc1ccc([C@@H]2CC=C(C(=O)O)[C@H](c3ccc(Br)cc3)N2S(=O)(=O)c2ccc(C)cc2)cc1 | 17.8 µM (active)
11 | C[C@@H]1CCC(=O)N(CC[C@H](Oc2ccccc2)c2ccccc2)CC1 | inactive
12 | O=C(CN1Cc2ccccc2OC(c2ccsc2)C1)N1CCN(Cc2ccc3c(c2)OCO3)CC1 (stereo not given) | inactive
13 | CCOC(=O)C1CCCN(C(=O)c2cnn(-c3nccc(-c4cc(C)sc4C)n3)c2C)C1 (stereo not given) | inactive
14 | Cc1ccc(C)c(N2CCN(C(=O)CCc3nc(-c4ccc(Cl)cc4)no3)CC2)c1 | inactive
15 | CN1CC(O)C2=CC(=O)C(=O)C=C21 (stereo not given) | 2.8 µM (active)
16 | Cn1c(O)c(N=NC(=O)c2ccccc2O)c2ccccc21 | 53.6 µM (active)
17 | COc1ccc(C(=O)c2ccc(Br)cc2)c2ccccc12 | inactive
18 | O=c1c2ccccc2oc2ccc(Oc3ccccc3)cc12 | inactive
19 | Cc1cc(C(=O)NCc2nc(-c3cccc(NC(=O)c4ccccc4)c3)oc2C)nc(C)n1 | inactive
20 | Cc1cccc(N(C(=O)c2csnn2)C(C(=O)NCc2ccccc2)c2cccs2)c1 (stereo not given) | inactive

Row | Compound | Potency
21 | COc1ccc(C(=O)NC2CCCc3ccccc32)c(OC)c1OC (stereo not given) | inactive
22 | CC(C)C[C@@H](COc1ccccc1)N1CCN(Cc2ccccc2)CCC1=O | inactive
23 | Cc1ccc2c(/C=C/c3ccc(N(C)C)cc3)ccnc2c1C | inactive
24 | Cc1cc(C)c2nccc(/C=C/c3ccc(N(C)C)cc3)c2c1 | inactive
25 | CC/C(=C/c1ccccc1OC)c1cc(-c2ccccc2)cc2oc3ccccc3c12 | inactive
26 | Cn1cc(/C=C/c2ccc3ccccc3n2)c2ccccc21 | inactive
27 | O=C(Nc1ccc(Cl)cc1)N[C@@H]1CC[C@H](CCNS(=O)(=O)c2ccccc2F)O[C@@H]1CO | inactive
28 | CCc1ccc2c(c1)C(NC(C)=O)C(=O)N2CCN1CCOCC1 (stereo not given) | 19 µM (active)
29 | COCCN(CCOC)c1nc(-c2ccccc2)nc2ccccc12 | inactive
30 | Cc1ccc(S(=O)(=O)N2[C@@H](c3cccc(Cl)c3)C(C(=O)O)=CC[C@H]2c2ccc(C(C)C)cc2)cc1 | 67.5 µM (active)
31 | CC(C)(C)[C@H]1CCC(=O)N([C@H](CN=[N+]=[N-])Cc2ccccc2)CC1 | inactive
32 | Cc1ccc2nccc(/C=C/c3ccc(N(C)C)cc3)c2c1 | inactive
33 | Cc1cnc2ccccc2c1/C=C/c1ccc(N(C)C)cc1 | inactive
34 | COc1cc(CCN(C(=O)c2cccc(S(C)(=O)=O)c2)C(CCc2ccccc2)c2nc3ccccc3[nH]2)cc(OC)c1 (stereo not given) | inactive
35 | Cc1cc(C)cc(NC(=O)c2sc3nc(-c4ccccc4)cn3c2C)c1 | inactive
36 | COc1ccc(C2CN=NC23CCc2ccccc2C3=O)cc1 (stereo not given) | inactive
37 | COc1cc(-c2noc(C)c2-c2ccc3[nH]ccc3c2)cc(OC)c1OC | inactive
38 | CN(CCc1ccccc1)C(=O)c1cc(COc2cccc(C(F)(F)F)c2)on1 | inactive
39 | Cc1ccc(C2SCC(=O)N2Cc2ccccc2)cc1 (stereo not given) | inactive
40 | Cc1ccc2c(/C=C/c3c[nH]c4ccccc34)ccnc2c1C | inactive
